From PubChem BioAssay AID624487 (NMMLSC, 2012)
Measured potencies and affinities stand elsewhere. The source made the active and inactive calls.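 Rule for the calls: active = fitted EC50, the dose giving half the maximal drop in porphyrin signal, under 100 µM; inactive = the rest.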

Biological target: ATP-binding cassette sub-family B member 6 (Homo sapiens) (UniProt Q9NP58)
Assay: ABCB6 transporter inhibitors, porphyrin accumulation, dose response, flow cytometry, K562-ABCB6 cells, cherry pick 02 (AID 624487)

Sequence of ATP-binding cassette sub-family B member 6 (Homo sapiens) (Q9NP58 whole entry, looked up): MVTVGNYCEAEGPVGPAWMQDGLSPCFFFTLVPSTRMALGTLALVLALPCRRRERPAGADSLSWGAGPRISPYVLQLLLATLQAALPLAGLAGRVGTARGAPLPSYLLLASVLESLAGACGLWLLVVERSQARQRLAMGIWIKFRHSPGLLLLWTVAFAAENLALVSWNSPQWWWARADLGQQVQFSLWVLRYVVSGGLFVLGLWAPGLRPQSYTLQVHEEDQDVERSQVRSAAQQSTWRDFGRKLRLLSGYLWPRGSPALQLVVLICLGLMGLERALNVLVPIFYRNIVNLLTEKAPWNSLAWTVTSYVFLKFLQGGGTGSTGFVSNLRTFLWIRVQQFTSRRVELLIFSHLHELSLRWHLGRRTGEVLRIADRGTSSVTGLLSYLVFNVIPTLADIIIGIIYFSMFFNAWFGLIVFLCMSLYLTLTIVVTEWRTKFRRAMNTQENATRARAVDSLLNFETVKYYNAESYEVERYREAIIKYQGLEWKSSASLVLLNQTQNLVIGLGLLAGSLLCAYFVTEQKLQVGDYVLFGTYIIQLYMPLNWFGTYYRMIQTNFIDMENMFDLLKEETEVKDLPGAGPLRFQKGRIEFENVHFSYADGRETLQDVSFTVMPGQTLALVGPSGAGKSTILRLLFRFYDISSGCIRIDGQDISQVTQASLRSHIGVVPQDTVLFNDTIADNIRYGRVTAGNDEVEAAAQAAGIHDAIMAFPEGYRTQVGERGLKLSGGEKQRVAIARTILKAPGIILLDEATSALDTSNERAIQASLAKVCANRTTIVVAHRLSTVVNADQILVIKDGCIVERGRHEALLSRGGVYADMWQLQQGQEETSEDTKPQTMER

SMILES: CCc1nnc(NC(=O)c2nc(S(=O)(=O)Cc3cccc(C)c3)ncc2Cl)s1
- outcome: inactive

SMILES: CCc1nnc(NC(=O)c2nc(S(=O)(=O)Cc3ccccc3)ncc2Cl)s1
- outcome: inactive

SMILES: CCCc1nnc(NC(=O)c2nc(S(=O)(=O)Cc3ccc(C)cc3)ncc2Cl)s1
- outcome: inactive

SMILES: COc1ccc(NC(=O)c2nc(S(=O)(=O)Cc3cccc(C)c3)ncc2Cl)c(OC)c1
- outcome: inactive

SMILES: Cc1nnc(NC(=O)c2nc(S(=O)(=O)Cc3ccccc3C)ncc2Cl)s1
- outcome: inactive

SMILES: CC(C)c1nnc(NC(=O)c2nc(S(=O)(=O)Cc3ccc(F)cc3)ncc2Cl)s1
- outcome: inactive

SMILES: CCOC(=O)c1ccc(NC(=O)c2nc(S(=O)(=O)Cc3ccccc3)ncc2Cl)cc1
- outcome: inactive

SMILES: Cc1nnc(NC(=O)c2nc(S(=O)(=O)Cc3ccccc3)ncc2Cl)s1
- outcome: inactive

SMILES: Cc1cccc(CS(=O)(=O)c2ncc(Cl)c(C(=O)Nc3nnc(C(C)C)s3)n2)c1
- outcome: inactive

SMILES: Cc1ccc(CS(=O)(=O)c2ncc(Cl)c(C(=O)Nc3ccc(OC(F)F)cc3)n2)cc1
- outcome: inactive

SMILES: Cc1ccc(CS(=O)(=O)c2ncc(Cl)c(C(=O)Nc3nnc(C)s3)n2)cc1
- outcome: inactive

SMILES: COc1ccc(OC)c(NC(=O)c2nc(S(=O)(=O)Cc3ccccc3)ncc2Cl)c1
- outcome: inactive

SMILES: CCOc1ccccc1NC(=O)c1nc(S(=O)(=O)Cc2ccccc2)ncc1Cl
- outcome: inactive
